{
  "source": "PubChem BioAssay AID1159580",
  "about": "(chemical genetic matrix, 2015)",
  "test": "chemical genetic growth profiling, strain panel (AID 1159580);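 note: tested at 20 µM; growth read once vehicle control cultures reached saturation at 30 °C; 1 = growth at the plate median or of vehicle wells; lower values mean less growth of the strain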",
  "settings": "growth OD",
  "key": {"[1]": {"settings": "S. cerevisiae deletion strains, locus YAL013W, strain DEP1, stronger effect = lower value"}, "[2]": {"settings": "S. cerevisiae deletion strains, locus YBR229C, strain ROT2, stronger effect = lower value"}, "[3]": {"settings": "S. cerevisiae deletion strains, locus YDL101C, strain DUN1, stronger effect = lower value"}, "[4]": {"settings": "S. cerevisiae deletion strains, locus YDR150W, strain NUM1, stronger effect = lower value"}, "[5]": {"settings": "S. cerevisiae deletion strains, locus YEL061C, strain CIN8, stronger effect = lower value"}, "[6]": {"settings": "S. cerevisiae deletion strains, locus YGR078C, strain PAC10, stronger effect = lower value"}, "[7]": {"settings": "S. cerevisiae deletion strains, locus YHR030C, strain SLT2, stronger effect = lower value"}, "[8]": {"settings": "S. cerevisiae deletion strains, locus YHR087W, strain rtc3, stronger effect = lower value"}, "[9]": {"settings": "S. cerevisiae deletion strains, locus YJR043C, strain POL32, stronger effect = lower value"}, "[10]": {"settings": "S. cerevisiae deletion strains, locus YJR075W, strain HOC1, stronger effect = lower value"}, "[11]": {"settings": "S. cerevisiae deletion strains, locus YLR039C, strain RIC1, stronger effect = lower value"}, "[12]": {"settings": "S. cerevisiae deletion strains, locus YLR058C, strain SHM2 (second series), stronger effect = lower value"}, "[13]": {"settings": "S. cerevisiae deletion strains, locus YLR085C, strain ARP6, stronger effect = lower value"}, "[14]": {"settings": "S. cerevisiae deletion strains, locus YLR262C, strain YPT6, stronger effect = lower value"}, "[15]": {"settings": "S. cerevisiae deletion strains, locus YML094W, strain GIM5, stronger effect = lower value"}, "[16]": {"settings": "S. cerevisiae deletion strains, locus YMR219W, strain ESC1, stronger effect = lower value"}, "[17]": {"settings": "S. cerevisiae deletion strains, locus YMR263W, strain SAP30, stronger effect = lower value"}, "[18]": {"settings": "S. cerevisiae deletion strains, locus YNL128W, strain TEP1, stronger effect = lower value"}, "[19]": {"settings": "S. cerevisiae deletion strains, locus YNL153C, strain GIM3, stronger effect = lower value"}, "[20]": {"settings": "S. cerevisiae deletion strains, locus YNL298W, strain CLA4 (second series), stronger effect = lower value"}, "[21]": {"settings": "S. cerevisiae deletion strains, locus YNL322C, strain KRE1, stronger effect = lower value"}, "[22]": {"settings": "S. cerevisiae deletion strains, locus YNR030W, strain Alg12, stronger effect = lower value"}, "[23]": {"settings": "S. cerevisiae deletion strains, locus YPL055C, strain LGE1, stronger effect = lower value"}, "[24]": {"settings": "S. cerevisiae deletion strains, locus YPL241C, strain CIN2, stronger effect = lower value"}, "[25]": {"settings": "S. cerevisiae deletion strains, locus YPR135W, strain CTF4, stronger effect = lower value"}, "[26]": {"settings": "S. cerevisiae strains, strain wild type, stronger effect = lower value"}},
  "note": "In all, about 5,500 compounds went through this assay and about 2,000 (36%) were called active. Inconclusive results (about 18%) are left out. Some of the results follow. Values without a mark were called inactive. Cut-off read from the data, not from the text of the source: active = normalized growth mostly below about 0.91 (no sharp cut-off); inconclusive = no clear call, values can overlap the other calls; inactive = mostly above about 0.92.",
  "data": [
    {"molecule": "CCCCNC(=O)NCCSCc1ccco1", "values": [
      {"measurement": "normalized growth", "setting": "[1]", "result": 1.01},
      {"measurement": "normalized growth", "setting": "[2]", "result": 0.986},
      {"measurement": "normalized growth", "setting": "[3]", "result": 0.982},
      {"measurement": "normalized growth", "setting": "S. cerevisiae deletion strains, locus YDL134C, strain PPH21, stronger effect = lower value", "result": 0.993},
      {"measurement": "normalized growth", "setting": "[4]", "result": 1},
      {"measurement": "normalized growth", "setting": "[5]", "result": 0.98},
      {"measurement": "normalized growth", "setting": "[6]", "result": 0.994},
      {"measurement": "normalized growth", "setting": "[7]", "result": 1.02},
      {"measurement": "normalized growth", "setting": "[8]", "result": 0.99},
      {"measurement": "normalized growth", "setting": "[9]", "result": 1.01},
      {"measurement": "normalized growth", "setting": "[10]", "result": 1.01},
      {"measurement": "normalized growth", "setting": "[11]", "result": 1},
      {"measurement": "normalized growth", "setting": "[12]", "result": 0.991},
      {"measurement": "normalized growth", "setting": "[13]", "result": 0.943},
      {"measurement": "normalized growth", "setting": "[14]", "result": 1.02},
      {"measurement": "normalized growth", "setting": "[15]", "result": 0.988},
      {"measurement": "normalized growth", "setting": "[16]", "result": 0.989},
      {"measurement": "normalized growth", "setting": "[17]", "result": 0.996},
      {"measurement": "normalized growth", "setting": "[18]", "result": 0.987},
      {"measurement": "normalized growth", "setting": "[19]", "result": 1.01},
      {"measurement": "normalized growth", "setting": "[20]", "result": 0.984},
      {"measurement": "normalized growth", "setting": "[21]", "result": 0.99},
      {"measurement": "normalized growth", "setting": "[22]", "result": 0.998},
      {"measurement": "normalized growth", "setting": "[23]", "result": 1},
      {"measurement": "normalized growth", "setting": "[24]", "result": 0.988},
      {"measurement": "normalized growth", "setting": "[25]", "result": 1.05},
      {"measurement": "normalized growth", "setting": "[26]", "result": 0.98}
    ]},
    {"molecule": "O=C(NCCSCc1ccc(Cl)cc1)c1ccc(Cl)cc1", "values": [
      {"measurement": "normalized growth", "setting": "[1]", "result": 0.941},
      {"measurement": "normalized growth", "setting": "[2]", "result": "0.919 (active)"},
      {"measurement": "normalized growth", "setting": "[3]", "result": 0.915},
      {"measurement": "normalized growth", "setting": "[4]", "result": 0.925},
      {"measurement": "normalized growth", "setting": "[5]", "result": 1.02},
      {"measurement": "normalized growth", "setting": "[6]", "result": "0.902 (active)"},
      {"measurement": "normalized growth", "setting": "[7]", "result": "0.0946 (active)"},
      {"measurement": "normalized growth", "setting": "[8]", "result": "0.903 (active)"},
      {"measurement": "normalized growth", "setting": "S. cerevisiae deletion strains, locus YJL187C, strain SWE1, stronger effect = lower value", "result": "0.897 (active)"},
      {"measurement": "normalized growth", "setting": "[9]", "result": 0.948},
      {"measurement": "normalized growth", "setting": "[10]", "result": 0.954},
      {"measurement": "normalized growth", "setting": "[11]", "result": 1.09},
      {"measurement": "normalized growth", "setting": "[12]", "result": 0.972},
      {"measurement": "normalized growth", "setting": "[13]", "result": "0.724 (active)"},
      {"measurement": "normalized growth", "setting": "[14]", "result": 1.01},
      {"measurement": "normalized growth", "setting": "[15]", "result": 0.881},
      {"measurement": "normalized growth", "setting": "[16]", "result": "0.932 (active)"},
      {"measurement": "normalized growth", "setting": "[17]", "result": 0.954},
      {"measurement": "normalized growth", "setting": "S. cerevisiae deletion strains, locus YMR307W, strain GAS1, stronger effect = lower value", "result": 0.849},
      {"measurement": "normalized growth", "setting": "[18]", "result": 0.965},
      {"measurement": "normalized growth", "setting": "[19]", "result": "0.907 (active)"},
      {"measurement": "normalized growth", "setting": "[20]", "result": "0.684 (active)"},
      {"measurement": "normalized growth", "setting": "[21]", "result": 0.961},
      {"measurement": "normalized growth", "setting": "[22]", "result": 0.936},
      {"measurement": "normalized growth", "setting": "[23]", "result": 0.893},
      {"measurement": "normalized growth", "setting": "[24]", "result": 1.03},
      {"measurement": "normalized growth", "setting": "[25]", "result": 1.07},
      {"measurement": "normalized growth", "setting": "[26]", "result": "0.887 (active)"}
    ]}
  ]
}
